Reference: the supplement of paper PMC8728848
The full list was thinned out, with the strongest signals kept by preference.

How the values were obtained:
Assay in all cases: glycan array binding signal (z-score within array); higher = stronger binding
Conditions in all cases: glycan notation: IUPAC condensed, linker removed
[1] = molecular target: GalNAc3S(b1-4)[Fuc(a1-3)]GlcNAc
Summary of the method: (§1)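 Columns mapping to the same glycan were averaged after glycan names were converted to IUPAC-condensed notation. The data come from 3228 arrays in the Consortium for Functional Glycomics database, limited to those with an available protein sequence. Binding is reported as a within-array Z-score averaged across arrays of one protein sequence and across linkers.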

Glc(b1-6)Glc = molecular target: Glc(b1-6)Glc
Summary of the method: as §1

[2] = molecular target: GlcNAc(a1-4)Gal(b1-4)GlcNAc(b1-3)Gal(b1-4)[Fuc(a1-3)]GlcNAc(b1-3)Gal(b1-4)[Fuc(a1-3)]GlcNAc
Summary of the method: as §1

[3] = molecular target: GlcNAc(b1-2)Gal(b1-3)GalNAc
Summary of the method: as §1

GlcNAc(b1-3)Fuc = molecular target: GlcNAc(b1-3)Fuc
Summary of the method: as §1

[4] = molecular target: GlcNAc(b1-3)Gal(b1-4)GlcNAc(b1-2)Man(a1-3)[GlcNAc(b1-3)Gal(b1-4)GlcNAc(b1-2)Man(a1-6)]Man(b1-4)GlcNAc(b1-4)[Fuc(a1-6)]GlcNAc
Summary of the method: as §1

[5] = molecular target: GlcNAc(b1-3)[GlcNAc(b1-6)]Gal(b1-4)GlcNAc
Summary of the method: as §1

[6] = molecular target: GlcNAc(b1-4)GlcNAc(b1-4)GlcNAc(b1-4)GlcNAc(b1-4)GlcNAc
Summary of the method: as §1

[7] = molecular target: Man(a1-2)Man(a1-3)[Man(a1-6)]Man(a1-6)[Man(a1-2)Man(a1-3)]Man(b1-4)GlcNAc(b1-4)GlcNAc
Summary of the method: as §1

[8] = molecular target: Man(a1-3)[Man(a1-6)]Man(a1-6)[Man(a1-3)]Man(b1-4)GlcNAc(b1-4)GlcNAc
Summary of the method: as §1

[9] = molecular target: Neu5Ac(a2-3)Gal(b1-3)GalNAc(b1-4)[Neu5Ac(a2-3)]Gal(b1-4)Glc
Summary of the method: as §1

[10] = molecular target: Neu5Ac(a2-3)Gal(b1-3)GlcNAc(b1-2)Man
Summary of the method: as §1

[11] = molecular target: Neu5Ac(a2-3)Gal(b1-3)GlcNAc(b1-3)Gal(b1-4)GlcNAc
Summary of the method: as §1

[12] = molecular target: Neu5Ac(a2-3)Gal(b1-3)[GlcNAc(b1-6)]GalNAc
Summary of the method: as §1

[13] = molecular target: Neu5Ac(a2-3)Gal(b1-3)]Neu5Ac(a2-3)Gal(b1-4)]GlcNAc
Summary of the method: as §1

[14] = molecular target: Neu5Ac(a2-3)Gal(b1-4)GlcNAc(b1-2)Man(a1-3)[Neu5Ac(a2-3)Gal(b1-4)GlcNAc(b1-2)Man(a1-6)]Man(b1-4)GlcNAc(b1-4)[Fuc(a1-6)]GlcNAc
Summary of the method: as §1

[15] = molecular target: Neu5Ac(a2-3)Gal(b1-4)GlcNAc(b1-3)Gal(b1-4)GlcNAc
Summary of the method: as §1

[16] = molecular target: Neu5Ac(a2-3)Gal(b1-4)GlcNAc6S
Summary of the method: as §1

[17] = molecular target: Neu5Ac(a2-3)Gal(b1-4)[Fuc(a1-3)]GlcNAc(b1-2)Man
Summary of the method: as §1

[18] = molecular target: Neu5Ac(a2-6)Gal(b1-4)GlcNAc(b1-2)Man(a1-6)[Man(a1-3)]Man(b1-4)GlcNAc(b1-4)GlcNAc
Summary of the method: as §1

[19] = molecular target: Neu5Ac(a2-6)Gal(b1-4)GlcNAc(b1-3)Gal(b1-4)GlcNAc(b1-3)Gal(b1-4)GlcNAc(b1-2)Man(a1-3)[Neu5Ac(a2-6)Gal(b1-4)GlcNAc(b1-3)Gal(b1-4)GlcNAc(b1-3)Gal(b1-4)GlcNAc(b1-2)Man(a1-6)]GalNAc
Summary of the method: as §1

[20] = molecular target: Neu5Ac(a2-6)Gal(b1-4)GlcNAc(b1-3)Gal(b1-4)GlcNAc(b1-3)GalNAc
Summary of the method: as §1

[21] = molecular target: Neu5Ac(a2-6)Gal(b1-4)GlcNAc(b1-3)Gal(b1-4)GlcNAc(b1-3)[Neu5Ac(a2-6)Gal(b1-4)GlcNAc(b1-3)Gal(b1-4)GlcNAc(b1-6)]GalNAc
Summary of the method: as §1

[22] = molecular target: Neu5Ac(a2-6)Gal(b1-4)GlcNAc(b1-6)[Gal(b1-3)GlcNAc(b1-3)]Gal(b1-4)Glc
Summary of the method: as §1

[23] = molecular target: Neu5Ac(a2-6)GalNAc(b1-4)GlcNAc6S
Summary of the method: as §1

[24] = molecular target: Neu5Ac(a2-8)Neu5Gc(a2-3)Gal(b1-4)GlcNAc
Summary of the method: as §1

[25] = molecular target: Neu5Gc(a2-3)Gal(b1-4)GlcNAc(b1-3)Gal(b1-4)GlcNAc(b1-2)Man(a1-3)[Neu5Gc(a2-3)Gal(b1-4)GlcNAc(b1-3)Gal(b1-4)GlcNAc(b1-2)Man(a1-6)]Man(b1-4)GlcNAc(b1-4)GlcNAc
Summary of the method: as §1

B1: SJCP1531 (Schistosoma japonicum) (protein)
chain: MFKVRIINLVNISTVLLLINLLQTKSQVNVEQLVTVLEVNIKAQLKNKTTEVLVEWNPLYQDNSMPEYRKLLDETCKLFLPFVNEKVPPSTYGGECTNANFSEAPQDGSYSRVNAELRLIYKYSDNPQIQTDRLQDDLNDREEFITSESSFVAYNPKFTVKIEKLFIPISESQTTPPPTTAKNDASKKDDDDNGGEDSKAPIDTFAMTASGNKGKKDDDDNGGEDSKAPIDTFAMTASGSKDERSTWTIIGIITLVVLIFVVIGGGITVFVKRC
B1 was tested, and the “glycan array binding signal (z-score)” value [1] was -1.15, the “glycan array binding signal (z-score)” value (Glc(b1-6)Glc) was -0.797 and the “glycan array binding signal (z-score)” value [2] was 2.8. The “glycan array binding signal (z-score)” value [3] was -1.08, the “glycan array binding signal (z-score)” value (GlcNAc(b1-3)Fuc) was -0.112 and the “glycan array binding signal (z-score)” value [4] was -0.143. For the same binder, the “glycan array binding signal (z-score)” value [5] was 0.523, the “glycan array binding signal (z-score)” value [6] was -0.099 and the “glycan array binding signal (z-score)” value [7] was -1.4. The “glycan array binding signal (z-score)” value [8] was -0.243, the “glycan array binding signal (z-score)” value [9] was -1.32 and the “glycan array binding signal (z-score)” value [10] was -0.604. The “glycan array binding signal (z-score)” value [11] was -0.438, the “glycan array binding signal (z-score)” value [12] was 0.205 and the “glycan array binding signal (z-score)” value [13] was -0.188. The “glycan array binding signal (z-score)” value [14] was -1.15, the “glycan array binding signal (z-score)” value [15] was 2.53 and the “glycan array binding signal (z-score)” value [16] was 0.004. The “glycan array binding signal (z-score)” value [17] was -0.84, the “glycan array binding signal (z-score)” value [18] was -1.2 and the “glycan array binding signal (z-score)” value [19] was 3.3. The “glycan array binding signal (z-score)” value [20] was 2.87, the “glycan array binding signal (z-score)” value [21] was 3 and the “glycan array binding signal (z-score)” value [22] was 0.485. For the same binder, the “glycan array binding signal (z-score)” value [23] was 0.413, the “glycan array binding signal (z-score)” value [24] was -1.65 and the “glycan array binding signal (z-score)” value [25] was 0.86.
